Source: PubChem BioAssay
Values joined by “and” are separate entries in the source; they are usually repeats but may differ in a detail not shown here. Equal values may be shown once. Records with an inconclusive call do not appear. For some assays here: Entries with a potency or affinity are not part of this list. Active and inactive are the calls of the source. Unless noted, how the calls were made is not given here.

Assays:
[1] = polyglutamine-triggered caspase-3 activation inhibitors, cell-based (AID 1583); details: polyglutamine-induced caspase-3 activation, cell assay; stronger effect = higher value;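 tested at 10 µM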
[2] = suppressors of polyQ aggregation in yeast, 75Q-TubU reporter (AID 1593); details: Yeast 75Q polyglutamine aggregation reporter
[3] = rescue of polyQ-huntingtin neuronal dysfunction in worms, whole organism, C. elegans mechanosensory neurons, N-terminal huntingtin (AID 1599); details: touch response, stronger effect = higher value
[4] = inhibitors of mitochondrial cytochrome c release, biochemical, purified mitochondria (AID 1603); details: stronger effect = lower value;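 further: mouse liver mitochondria challenged with calcium chloride; signal normalized to the plate average as 100%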
[5] = inhibitors of polyQ protein aggregation (AID 1604); details: polyglutamine-induced protein aggregation inhibition assay; stronger effect = higher value; tested at 2.5 µM
[6] = enhancers of glutamate uptake in motor neurons, MN-1 cell line (AID 1612); details: MN-1 motor neuron cells, stronger effect = higher value;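 further: tested at 1 µM final; 0% = mean of DMSO vehicle wells on each plate; positive means more glutamate uptake than control and negative means less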
[7] = reducers of polyQ inclusions in PC12 cells, cell-based, NGF-treated PC12, GFPQ80 (AID 1614); details: PC12 NGF-treated GFP-polyQ80 inclusion reduction;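 further: lower means fewer inclusions and 0 means no inclusions at all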
[8] = suppressors of polyglutamine aggregation in yeast, 75Q-TubH (AID 1616); details: S. cerevisiae 75Q-TubH polyglutamine aggregation suppression; stronger effect = higher value
[9] = circadian clock period modulators, cell-based, LOPAC library, luminescence reporter (AID 2774); details: circadian reporter cells, at 7 µM, actives lie on both sides;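 further: values are relative to mean of DMSO wells on each plate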
[10] = target: ATP-dependent translocase ABCB1 (Homo sapiens) (UniProt P08183); assay: MDR1 (ABCB1) efflux transporter inhibition, cell-based (AID 377; in the data active means fluorescence slope change above about 50%); details: MDR1-expressing cells, fluorescent substrate accumulation slope; stronger effect = higher value; concentration not given here
ATP-dependent translocase ABCB1 (Homo sapiens), sequence (P08183 whole entry, looked up): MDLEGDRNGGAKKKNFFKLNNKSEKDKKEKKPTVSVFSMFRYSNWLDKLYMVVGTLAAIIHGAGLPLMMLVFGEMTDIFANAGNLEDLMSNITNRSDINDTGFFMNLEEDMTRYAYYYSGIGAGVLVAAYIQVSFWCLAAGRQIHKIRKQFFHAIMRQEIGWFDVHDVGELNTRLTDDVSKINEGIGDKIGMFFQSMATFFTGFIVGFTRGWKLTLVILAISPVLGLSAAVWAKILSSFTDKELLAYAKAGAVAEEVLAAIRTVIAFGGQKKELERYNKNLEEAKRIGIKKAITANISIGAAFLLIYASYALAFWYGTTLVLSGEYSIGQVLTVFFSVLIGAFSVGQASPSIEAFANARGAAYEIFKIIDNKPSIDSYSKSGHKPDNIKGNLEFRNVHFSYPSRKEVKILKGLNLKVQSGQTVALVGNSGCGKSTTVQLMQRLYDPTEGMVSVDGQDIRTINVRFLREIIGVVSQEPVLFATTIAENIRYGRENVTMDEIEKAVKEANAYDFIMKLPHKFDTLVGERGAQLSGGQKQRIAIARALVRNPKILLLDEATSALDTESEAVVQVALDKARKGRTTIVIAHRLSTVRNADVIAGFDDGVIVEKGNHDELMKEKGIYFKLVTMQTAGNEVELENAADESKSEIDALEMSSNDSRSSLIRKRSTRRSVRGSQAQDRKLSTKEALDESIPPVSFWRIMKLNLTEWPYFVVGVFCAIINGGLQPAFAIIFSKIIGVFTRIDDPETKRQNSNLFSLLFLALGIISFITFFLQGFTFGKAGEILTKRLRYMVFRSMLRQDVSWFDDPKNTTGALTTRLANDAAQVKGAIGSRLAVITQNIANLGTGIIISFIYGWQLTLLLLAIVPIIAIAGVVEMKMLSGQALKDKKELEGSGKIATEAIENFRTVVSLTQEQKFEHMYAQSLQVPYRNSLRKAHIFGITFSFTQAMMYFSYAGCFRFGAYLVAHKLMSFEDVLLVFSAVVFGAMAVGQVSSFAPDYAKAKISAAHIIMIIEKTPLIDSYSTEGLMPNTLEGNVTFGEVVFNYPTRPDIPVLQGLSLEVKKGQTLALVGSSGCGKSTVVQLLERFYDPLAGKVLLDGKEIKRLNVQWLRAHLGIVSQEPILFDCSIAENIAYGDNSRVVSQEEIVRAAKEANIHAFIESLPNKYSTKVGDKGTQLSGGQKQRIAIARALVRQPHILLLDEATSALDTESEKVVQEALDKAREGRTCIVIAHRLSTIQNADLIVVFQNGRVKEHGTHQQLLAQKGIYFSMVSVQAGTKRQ

[11] = hESC survival regulators, cell-based (AID 493140); details: human embryonic stem cell survival screen; stronger effect = higher value;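 further: cells exposed to compounds for four days before counting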

Compound	inhibition [1]	score [2]	rescue above control [3]	cytochrome c release ratio [4]	inhibition of aggregation [5]	glutamate uptake change [6]	inclusion score [7]	aggregation suppression score [8]	period change [9]	fluorescence slope change [10]	survival [11]
O=C(O)CCCCCCCC(=O)O	-26.7%	1.02	10.4	1.16	79.6%	4.35%	2	0.919	0.115 h (inactive)		
O=C(O)c1ccccc1O	11.5%	0.77	-5.04	0.97	56.1%	15.9%	2	0.863			
O=C1OCCN1/N=C/c1ccc([N+](=O)[O-])o1	4.31%	0.66	4.89	1.17	27%	4.62%	2	0.223			
COc1ccc(C2C(=O)c3ccccc3C2=O)cc1	2.6%	0.47	-9.34	1.11	79.6%	-8.78%	2	0.401			
NC[C@H](O)c1ccc(O)c(O)c1	10.9%	1.61	-5.19	1.03	44.7%	21.3%	2	1.39	0.04 h (inactive)		
O=C(O)P(=O)(O)O	-16.3%	1.28	9.34	0.68	30.6%	-1.79%	2	1.5			
Cc1cc(=O)[nH]c(=S)[nH]1	-32.8%	1.08	-4.23	0.82	69.4%	14.6%	2	1.02			
CC(=O)Nc1ccccc1	14.3% and 16.3%	1.29 and 1.35	-5.57 and 2.9	1.36 and 1.09	42.4% and 85.9%	3.38% and -12.1%	2	1.6 and 1.51			
NC(=O)NC(=O)Cc1ccccc1	24.8%	1.34	-4.86	1.02	4.16%	-11.7%	2	1.17			
OCc1ccccc1O	-8.47%	1.17	12.8	0.81	67.8%	16.3%	2	1.11			
CCCCCC(C)N (stereo not drawn)	-8.68%	1.2	1.21	1.02	-9.09%	3.71%	2	0.962			
Cn1c(=O)c2c(ncn2C)n(C)c1=O	5.72%	1.32	4.29	1.5	74.9%	-3.95%	2	1.18	0.03 h (inactive)		
Oc1cccc(O)c1	9.11%	1.66	3.39	0.9	60.3%	8.45%	2	1.13			
OC[C@H]1O[C@@H](O[C@@H]2[C@@H](CO)O[C@](O)(CO)[C@H]2O)[C@H](O)[C@@H](O)[C@H]1O	-7.91%	1.23	-9.67	1.19	51.2%	8.9%	2	0.924			
O=C(O)c1cc(=O)c2ccccc2o1	6.16%	1.58	-0.59	0.94	87.2%	2.44%	2	1.45			
CC1=C(C(=O)O)N2C(=O)[C@@H](NC(=O)[C@H](N)C3=CCC=CC3)[C@H]2SC1	-6.99%	1.49	19	0.86	74.7%	-0.28%	2	1.56			
NC(=O)NO	-0.33%	1.4	-1.6	0.82	85.9%	1.4%	2	1.3	-0.055 h (inactive)		
CC(=O)N[C@@H](CS)C(=O)O	-21.7%	1.46	-1.36	1.05	79.6%	-3.8%	2	1.2	0.1 h (inactive)		
Nc1ccc(C(=O)O)cc1	2.66%	1.16	-2.5	0.9	72.2%	15.6%	2	1.25			
Nc1ccc(C(=O)O)c(O)c1	-17.6%	1.08	7.16	1.48	88.8%	2.47%	2	1.24			
CC(=O)Oc1cccc(O)c1	-9.3%	1.19	8.59	0.86	-34.2%	-3.14%	2	0.901			
NCCCC(=O)O	15.3%	1.12	-4.87	0.87	18.5%	-3.42%	2	0.665	0.105 h (inactive)		
Nc1c2c(nc3ccccc13)CCCC2O (stereo not drawn)	19.1%	1.04	-4.39	0.96	59.1%	6.03%	2	0.587	0.15 h (inactive)		
NC(Cc1ccc(Cl)cc1)C(=O)O (stereo not drawn)	2.04%	1.27	22.3	0.79	83.3%	-15.1%	2	1.23	-0.015 h (inactive)		

Compound	inhibition [1]	score [2]	rescue above control [3]	cytochrome c release ratio [4]	inhibition of aggregation [5]	glutamate uptake change [6]	inclusion score [7]	aggregation suppression score [8]	period change [9]	fluorescence slope change [10]	survival [11]
CCC(=O)c1c(O)cc(O)cc1O	6.37%	0.94	-3.67	1.29	38.9%	-10.7%	2	1.29			
O=C(O)c1ccc(S(=O)(=O)N(Cl)Cl)cc1	18.5%	1.25	8.13	0.74	56.3%	-1.46%	2	1.13			
CC(=O)NCCCCCC(=O)O	22.1%	1.42	-0.56	1.37	74.4%	-9.11%	2	1.24			
Cc1cc(C(C)(C)C)c(O)c(C)c1CC1=NCCN1	-9.11%	1.29	2.64	0.88	6.98%	-22.6%	2	1.13	-0.09 h (inactive)	75.3% (active)	18.8 (inactive)
CS(=O)(=O)Nc1ccc([N+](=O)[O-])cc1Oc1ccccc1	6.83%	0.85	3.29	3.47	42.5%	-10.7%	2	0.728	0.17 h (inactive)	50.2% (active)	16.8 (inactive)
O=C(O)c1cccnc1Nc1cccc(C(F)(F)F)c1	18.6%	-0.01	7.18	0.87	-18.2%	6.09%	1	0.0604	0.085 h (inactive)		22.6 (inactive)
CNC[C@H](O)c1cccc(O)c1	-27.4%	1.21	-6.19	0.84	47.4%	3.44%	2	1.2	-0.48 h (inactive)		
CN(C)C(=O)Oc1cccc([N+](C)(C)C)c1	15.7% and 16.9%	1.16 and 1.39	10.4 and -12.8	0.9 and 1.01	74.6% and 38%	-18.8% and 13.6%	2	0.695 and 1.29	0.06 h (inactive)		12.1 (inactive)
Nc1ccc(S(=O)(=O)Nc2ccnn2-c2ccccc2)cc1	-0.92%	1.43	-6.57	0.99	4.55%	16.6%	2	0.956	0.065 h (inactive)		28 (inactive)
Cn1cnc2c1c(=O)[nH]c(=O)n2C	30.4%	1.43	-0.5	0.76	28.1%	-19.3%	1.5	1.09	-0.055 h (inactive)		3.33 (inactive)
C[C@](N)(Cc1ccc(O)c(O)c1)C(=O)O	10.4%	1.25	10.7	1.01	31.7%	33%	2	1.39	-0.07 h (inactive)	52.1% (active)	3.58 (inactive)
CC(=O)OCC1=C(C(=O)O)N2C(=O)[C@@H](NC(=O)Cc3cccs3)[C@H]2SC1	11.1%	1.29	-1.7	0.78	-17.5%	0.12%	2	1.47	0.04 h (inactive)	2.1% (inactive)	7.08 (inactive)
CCC1(C)CC(=O)NC1=O (stereo not drawn)	3.06%	1.25	1.02	1.3	4.76%	-2.95%	2	1.06	0.01 h (inactive)		28.8 (inactive)
NCCCCCC(=O)O	-5.51%	1.37	1.88	1.36	75.6%	-5.97%	2	1.27	0.065 h (inactive)		2 (inactive)
O=C1NCC2(CCN(CCc3ccccc3)CC2)O1	-2.12%	1.22	-3.96	1.11	88.9%	-8.17%	2	1.64	0 h (inactive)	54.1% (active)	18.8 (inactive)
Cc1cc(C(C)(C)C)cc(C)c1CC1=NCCN1	23.6%	1.63	-3.36	1.05	63.4%	16.9%	2	1.86	0.03 h (inactive)	26.6% (inactive)	6.75 (inactive)
O=C1CC2(CCCC2)CC(=O)N1CCCCN1CCN(c2ncccn2)CC1	-0.71%	1.18	1.91	1.06	48.3%	15.2%	2	1.24	-0.08 h (inactive)	65.3% (active)	4 (inactive)
CCN(CC)CCNC(=O)c1cc(Cl)c(N)cc1OC	-5.58%	1.42	-6.22	1.15	25.8%	-0.01%	2	1.2	-0.015 h (inactive)	27.9% (inactive)	14.7 (inactive)
C[N+](C)(C)CCCCCC[N+](C)(C)C	1.59%	1.14	-10.3	0.92	72.2%	11.7%	2	1.28	-0.005 hour (inactive) and -0.2 hour (inactive)		12.8 (inactive)
CC[N+](CC)(CC)CCOc1cccc(OCC[N+](CC)(CC)CC)c1OCC[N+](CC)(CC)CC	2.37%	1.11	4.9	1.78	83.6%	40.5%	2	1.15	0 h (inactive)		28.5 (inactive)
CN1Cc2c(N)cccc2C(c2ccccc2)C1 (stereo not drawn)	63.6%	1.13	-9.83	0.88	75%	-14.3%	2	1.65	-0.06 h (inactive)	80.5% (active)	19.8 (inactive)
CC(=O)Oc1ccccc1C(=O)O	-10.2%	1.29	9.45	1.35	61.5%	9.8%	2	1.28	-0.135 h (inactive)		
COCCc1ccc(OCC(O)CNC(C)C)cc1 (stereo not drawn)	9.55%	0.98	-6.09	0.97	69.7%	-0.51%	2	0.579	0.045 h (inactive)	51% (active)	15.4 (inactive)
NNc1nncc2ccccc12	24%	1.45	-2.16	0.9	-30.3%	4.84%	2	1.4	0.12 h (inactive)	71.4% (active)	18.2 (inactive)
